This is an account of results in the supplement of paper PMC6411743.

± gives the standard deviation of the averaged measurements. About 5,400 targets were measured; listed, in parts, are those with the largest changes and a random draw of the rest.

The target of the assay is T1, UniProt Q92796-3|Q5JUW8|Q92796.
T1 sequence (whole entry): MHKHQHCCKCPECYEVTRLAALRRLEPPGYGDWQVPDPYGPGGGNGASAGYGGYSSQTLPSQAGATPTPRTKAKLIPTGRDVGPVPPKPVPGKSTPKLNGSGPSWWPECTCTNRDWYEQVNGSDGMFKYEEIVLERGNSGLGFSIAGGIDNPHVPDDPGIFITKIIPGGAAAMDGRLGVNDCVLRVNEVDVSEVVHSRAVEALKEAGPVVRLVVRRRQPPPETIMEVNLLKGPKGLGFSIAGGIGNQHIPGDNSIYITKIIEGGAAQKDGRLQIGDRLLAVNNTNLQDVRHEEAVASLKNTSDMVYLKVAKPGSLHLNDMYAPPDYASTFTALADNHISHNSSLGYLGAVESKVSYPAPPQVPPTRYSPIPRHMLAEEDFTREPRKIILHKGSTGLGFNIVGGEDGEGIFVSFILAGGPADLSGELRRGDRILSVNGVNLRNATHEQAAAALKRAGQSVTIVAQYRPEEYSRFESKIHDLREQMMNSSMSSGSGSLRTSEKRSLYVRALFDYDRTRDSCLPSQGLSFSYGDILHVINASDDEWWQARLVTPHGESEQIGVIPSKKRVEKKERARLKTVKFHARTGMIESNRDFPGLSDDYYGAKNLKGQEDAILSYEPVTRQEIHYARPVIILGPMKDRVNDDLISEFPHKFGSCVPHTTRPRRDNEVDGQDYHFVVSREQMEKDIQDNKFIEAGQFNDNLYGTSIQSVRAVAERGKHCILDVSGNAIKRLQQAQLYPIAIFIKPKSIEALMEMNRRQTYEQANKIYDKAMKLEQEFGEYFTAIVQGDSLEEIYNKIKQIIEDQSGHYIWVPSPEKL
The experiment in a line: NP40-soluble protein abundance relative to vehicle (solubility fold change) (ratio); higher = more soluble protein in presence of GTP. In short, it runs like this:
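Across three independent experiments, values are fold changes against the detergent-processed vehicle for each replicate, based on vsn-normalised intensities. The samples were Jurkat crude lysate treated with eight concentrations (0.1 to 10 mM) for 10 min at room temperature and then 3 min at 37 °C. Lysate was solubilised with 0.8% NP40 and benzonase, ultracentrifuged, and the supernatant analysed by TMT-labelled LC-MS/MS.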

`Nc1nc2c(ncn2[C@@H]2O[C@H](COP(=O)(O)OP(=O)(O)OP(=O)(O)O)[C@@H](O)[C@H]2O)c(=O)[nH]1` [guanosine triphosphate]: the NP40-soluble protein abundance reads like this: (concentration: 0.1mM) 1.15 ± 0.034; (concentration: 0.5mM) 1.17 ± 0.023; (concentration: 1mM) 1.17 ± 0.037; (concentration: 2mM) 1.17 ± 0.038; (concentration: 4mM) 1.13 ± 0.03; (concentration: 6mM) 1.12 ± 0.07. The NP40-soluble protein abundance by setting is: (concentration: 8mM) 1.18 ± 0.018; (concentration: 10mM) 1.14 ± 0.037.
